SMILES strings stand for the structures. Several values for one entry are separate records, joined by “and”; a condition that tells them apart may be missing. Equal entries are not always repeated. Among all 1,300 compounds or so, about 1,000 (77%) were called active. Another 7% or so got no clear call; they are omitted. Calls come from the whole dose curve; as a rule, active = well fitted inhibition curve with a large enough effect; inconclusive = small, poorly fitted or top-dose-only effect; inactive = no such curve, though single readings can be large or run the other way. So high a share suggests a set chosen from earlier hits. Some of the results follow.
Potency is the fitted concentration of half-maximal effect.

This experiment can be described thus: qHTS of small molecules that selectively kill Giardia lamblia: Hit Validation.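 Note: viability measured as ATP content by luminescence so killing lowers signal; trophozoites exposed to compounds for 48 h anaerobically at 37 °C; nearly all actives have a fitted effect of over 65% in size.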 Conditions: Giardia lamblia trophozoite viability, dose-response; series mostly up to 38.3 µM. The method in brief:
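Giardia lamblia trophozoites (100 cells/well) were incubated with compounds for 48 h at 37 deg C under anaerobic conditions. Viability was read as ATP content by one-step luminescence after 15-30 min at room temperature.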
For orientation: Quantitative high-throughput screening tests each substance at several concentrations.
As for `O=C(Cn1cnc2c(OCc3ccccc3)ncnc21)NCCCc1ccccc1`, the Potency result is “inactive”. The same measure for `CCC(=O)N1CCN(c2ccccc2NC(=O)c2ccc([N+](=O)[O-])o2)CC1`: 0.818 µM (active); for `Cc1ccc(OCC(=O)c2cc(C)n(C)c2C)c([N+](=O)[O-])n1`: 1.45 µM (active); for `COc1cc(N=Nc2c(C)n(C)n(-c3ccccc3)c2=O)ccc1N`: 2.31 µM (active).

On to `CC(NCCN(C)C)C1CCC2C3CCc4cc(O)ccc4C3CCC12C` (configuration not stated), for which the Potency is 1.16 µM (active). `NCCCn1c(C(=O)c2ccc(Cl)cc2)c2ccc([N+](=O)[O-])cc2[n+]1[O-]`: the Potency was 3.26 µM (active). For `Cc1cnc([N+](=O)[O-])n1CCOC(=O)NC(=O)c1cccc(F)c1`, the Potency was 0.65 µM (active). The same measure for `O=[N+]([O-])c1ccc(/C=[N+](\[O-])CCO)o1`: 1.16 µM (active); for `CCCCC(CC)C(=O)Nc1ncc([N+](=O)[O-])s1` (configuration not stated): 0.23 µM (active); for `Cc1cc(C(=O)N/N=C/c2ccc([N+](=O)[O-])s2)n[nH]1`: 2.31 µM (active). With `COc1ccc(CNC(=O)COc2cccnc2[N+](=O)[O-])cc1`, the Potency is 6.5 µM (active). On to `Cc1cc(C(=O)N/N=C/c2ccc(O)c([N+](=O)[O-])c2)n[nH]1`, for which the Potency is 6.5 µM (active).

Turning to `Clc1ccc(CSc2nc3ccncc3[nH]2)cc1`, the Potency was 0.579 µM (active). For the compound `c1ccc(-c2nc(-c3cnc4ccccc4n3)cs2)cc1`, the Potency is 5.79 µM (active). With `Cc1ccc(C(=O)c2c3ccc([N+](=O)[O-])cc3[n+]([O-])n2CCC(N)=O)cc1` the figure was 6.5 µM (active); with `COC(=O)/C(=C\c1ccc([N+](=O)[O-])o1)NC(=O)c1ccccc1`, 1.03 µM (active).

Regarding `c1ccc2nc3c(cc2c1)CCCC3`, the Potency is 10.3 µM (active). Regarding `Cc1ccc(-c2nnc(NC(=O)c3ccc([N+](=O)[O-])o3)o2)c(C)c1`, the Potency is 0.41 µM (active). As for `Cn1nc(-c2ccncc2)nc2c(=O)n(C)c(=O)nc1-2`, the Potency is 1.16 µM (active). With `COc1ccc(OCC(=O)NNC(=O)C2CCN(c3ncnc4sc(C)c(C)c34)CC2)cc1` the entry was “inactive”; with `COc1cc(/C=C/c2ccc3cccc(OC)c3n2)c(O)c([N+](=O)[O-])c1`, 1.63 µM (active). With `Cc1cc(N)ccc1N=Nc1c(C)n(C)n(-c2ccccc2)c1=O` the figure was 0.729 µM (active); with `Cc1ccc(S(=O)(=O)/N=C(/Sc2ccccc2C(=O)O)c2ccccc2)cc1`, “inactive”; with `Cc1[nH]n(C2=NCCS2)c(=O)c1N=Nc1cccc(C(F)(F)F)c1`, 6.5 µM (active). Consider `Cc1ccc(N=Nc2c(O)ccc3n[nH]nc23)cc1`, for which the Potency is 3.65 µM (active). Turning to `O=[N+]([O-])c1c(Nc2ccc(Br)cc2)ccc2nonc12`, the Potency was 2.9 µM (active). With `O=C(O)c1cc2ccccc2c(N=Nc2cccnc2)c1O`, the Potency is 2.05 µM (active). Regarding `O=C(c1cc(COc2c(F)cccc2F)on1)N1CCc2ccccc2C1`, the Potency result is “inactive”.

As for `O=C(CSc1ccsc1[N+](=O)[O-])NCCc1ccc(Cl)cc1`, the Potency was 1.3 µM (active). The same measure for `CN1CCN(c2ccc(NC(=O)c3ccc([N+](=O)[O-])o3)cc2Cl)CC1`: 1.3 µM (active); for `O=C(NN1C(=O)c2ccccc2NC1c1ccc([N+](=O)[O-])o1)c1ccc([N+](=O)[O-])cc1` (configuration not stated): 2.05 µM (active); for `CCc1ccccc1NC(=O)CSc1ccsc1[N+](=O)[O-]`: 2.31 µM (active). In the case of `O=c1[nH]c2cccnc2n1-c1ccc([N+](=O)[O-])cc1`, the Potency was 1.83 µM (active). With `O=C(Nc1ncc([N+](=O)[O-])s1)C1COc2ccccc2O1` (configuration not stated), the Potency was 0.29 µM (active). For the compound `O=C(Nc1ncc([N+](=O)[O-])s1)c1cccs1`, the Potency is 460 nM (active) and 729 nM (active). As for `O=[N+]([O-])c1nn(-c2ccc3c(c2)OCCO3)n(O)c1=NCc1ccc(F)cc1`, the Potency is 4.6 µM (active).

As for `Cc1cc([N+](=O)[O-])nn1Cc1ccc(F)cc1`, the Potency is 2.9 µM (active). `O=C(Nc1cccc(Cl)c1N1CCOCC1)c1ccc([N+](=O)[O-])o1`: the Potency was 1.3 µM (active). In the case of `CCCCC(=O)Nc1ncc([N+](=O)[O-])s1`, the Potency is 0.23 µM (active). Turning to `Clc1ccc2oc(-c3ccccc3)cc(=NCCCN3CCOCC3)c2c1`, the Potency is 0.818 µM (active). Turning to `CC(NC(=O)c1ccc(N(C)C)c([N+](=O)[O-])c1)c1ccc(-n2ccnc2)cc1` (configuration not stated), the Potency is 4.6 µM (active). For `Cc1cc(N2CCN(C)CC2)nc2ccc(NC(=S)N3CCN(c4ccc(F)cc4)CC3)cc12`, the Potency was 1.3 µM (active). As to `CCOC(=O)C1CCN(c2ccc([N+](=O)[O-])c(C(C)=O)c2)CC1`, the Potency is 2.31 µM (active). With `CC(C)C(=O)N1CCN(c2ccccc2NC(=O)c2ccc([N+](=O)[O-])o2)CC1`, the Potency is 1.16 µM (active).

As for `N/C(=N/OC(=O)c1ccccc1Cl)c1ncc([N+](=O)[O-])s1`, the Potency is 1.63 µM (active). `CC(C)(C)NC(=O)CCN(/N=C/c1ccc([N+](=O)[O-])o1)C1=NS(=O)(=O)c2ccccc21`: the Potency was 1.16 µM (active). On to `CC[C@]1(C(=O)OC)[C@H]2C(=O)N(C)C(=O)[C@H]2[C@H]2CN(C)C(=NC)N21`, for which the Potency result is “inactive”. Turning to `CC(=O)CSc1ccc(-c2nc3cc(C)c(C)cc3[nH]2)cn1`, the Potency was 2.05 µM (active). Consider `Cc1ccc(Nc2ccc([N+](=O)[O-])nc2[N+](=O)[O-])cc1`, for which the Potency was 3.26 µM (active).

In the case of `COc1cc(N=c2c([N+](=O)[O-])nn(-c3ccc4c(c3)OCCO4)n2O)cc(OC)c1`, the Potency was 5.16 µM (active). As for `CC(C)(C)n1nc(-c2ccc(Cl)cc2)c2c(N)ncnc21`, the Potency is 14.5 µM (active). As for `CCn1nc(-c2ccc(C)cc2)nc2c(=O)n(C)c(=O)nc1-2`, the Potency is 0.206 µM (active). In the case of `COc1ccc(-c2cn3cc([N+](=O)[O-])ccc3n2)cc1OC`, the Potency was 1.83 µM (active). With `O=[N+]([O-])c1ccc(-c2nc(C(Cl)Cl)c3ccccc3n2)cc1` the figure was 1.3 µM (active); with `COc1ccccc1C(=O)NC(=O)OCCn1c(C)cnc1[N+](=O)[O-]`, 0.579 µM (active). Take `Cc1ccccc1NC(NC(=O)OCCn1c([N+](=O)[O-])cnc1C)C(Cl)(Cl)Cl` (configuration not stated): the Potency is 0.729 µM (active). With `Cc1cc(C)nc(N/N=C/c2ccc([N+](=O)[O-])o2)n1`, the Potency is 1.3 µM (active). Consider `COc1ccc(NS(=O)(=O)c2cc(NC(=O)c3ccc(=O)[nH]c3)ccc2C)cc1`, for which the Potency result is “inactive”. `Cc1cnc([N+](=O)[O-])n1CCOC(=O)NC(=O)c1ccc(C(F)(F)F)cc1`: the Potency is 0.259 µM (active).

`COc1ccc(CCN=c2c([N+](=O)[O-])nn(-c3cccc(C)c3)n2O)cc1OC`: the Potency was 5.16 µM (active). Consider `COc1ccc(-n2nc([N+](=O)[O-])c(=NCCc3ccc(C)cc3)n2O)cc1`, for which the Potency is 4.1 µM (active). On to `CC(OC(=O)c1ccc(Cl)nc1)C(=O)NC1CCCC1` (configuration not stated), for which the Potency entry was “inactive”.

Consider `CC(=O)O[C@]1(C(C)=O)CCC2C3CCC4=C/C(=N/OCC(=O)O)CC[C@]4(C)C3CC[C@@]21C` (some centres not stated), for which the Potency result is “inactive”. The same measure for `O=[N+]([O-])c1nn(-c2ccc3c(c2)OCCO3)n(O)c1=Nc1ccc(Cl)cc1`: 1.3 µM (active); for `O=C(N/N=C/c1ccc([N+](=O)[O-])o1)c1ccc2c(c1)OCO2`: 0.818 µM (active). For `O=c1c2ccccc2nc(/C=C/c2ccc([N+](=O)[O-])o2)n1CCCO`, the Potency is 0.579 µM (active).

Regarding `CC(NC(=O)COc1cccnc1[N+](=O)[O-])c1ccc(F)cc1` (configuration not stated), the Potency was 5.79 µM (active). As to `Cc1cnc([N+](=O)[O-])n1CCOC(=O)NC(=O)c1ccccc1Cl`, the Potency is 1.16 µM (active). The same measure for `CC(C)C(=O)N1CCN(c2ccc(NC(=O)c3ccc([N+](=O)[O-])o3)cc2)CC1`: 1.03 µM (active); for `O=C(Nc1ccc2cn[nH]c2c1)c1ccc(S(=O)(=O)N2CCOCC2)cc1`: “inactive”; for `COc1ccccc1CNC(=O)CSc1ccsc1[N+](=O)[O-]`: 1.45 µM (active). As for `CCOC(=O)C1=C(C)NC(=O)NC1c1ccc([N+](=O)[O-])o1` (configuration not stated), the Potency is 1.16 µM (active). With `O=C(Nc1ccc(Cc2ccncc2)cc1)c1ccc([N+](=O)[O-])o1`, the Potency is 1.16 µM (active). On to `CC1(C)CC(N=c2cc(-c3ccccc3)oc3ccc(Cl)cc23)CC(C)(C)N1`, for which the Potency was 0.65 µM (active). Turning to `Cc1cc(C)nc(N/N=C/c2ccc(Cl)cc2)n1`, the Potency result was “inactive”.

As for `COc1ccc(NS(=O)(=O)c2ccc(C)cc2)c([N+](=O)[O-])c1`, the Potency was 1.83 µM (active).

`O=C(CN(C1CCCCC1)S(=O)(=O)c1ccc(F)cc1)NCC1CCCO1` (configuration not stated): the Potency is 1.63 µM (active). Take `COc1cc2nc(CN(C)Cc3ccc(C(C)(C)C)cc3)[nH]c(=O)c2cc1OC`: the Potency was 5.16 µM (active). With `CCCc1ccc(-c2cc(C(=O)N/N=C/c3ccc([N+](=O)[O-])o3)c3ccccc3n2)cc1` the figure was 1.63 µM (active); with `COc1cccc(/C=C2\Oc3ccc(O)cc3C2=O)c1O`, 3.26 µM (active). Consider `O=[N+]([O-])c1ccc(COn2nnc3ccccc32)cc1`, for which the Potency was 1.63 µM (active). Regarding `CCc1ccc(-c2nc3c(=O)n(C)c(=O)nc-3n(CC)n2)cc1`, the Potency was 0.183 µM (active). Regarding `Cc1ccc(N=c2c([N+](=O)[O-])nn(-c3ccccc3)n2O)c(C)c1`, the Potency is 1.03 µM (active). On to `O=C(O)c1cccc(NC(=S)NC(NC(=O)c2ccccc2[N+](=O)[O-])C(Cl)(Cl)Cl)c1` (configuration not stated), for which the Potency result was “inactive”.

Consider `O=C1c2cc(F)ccc2-n2c1nc1ccccc1c2=O`, for which the Potency is 1.83 µM (active). In the case of `CCOC(=O)C1=C(C)N=c2s/c(=C/c3cccc([N+](=O)[O-])c3O)c(=O)n2C1c1ccccc1` (configuration not stated), the Potency was 2.31 µM (active). As to `CC(NC(=O)c1ccccc1F)c1nnc(SCC(=O)NC2CCCC2)n1C` (configuration not stated), the Potency result was “inactive”. Regarding `C=Cc1ccc(CN2CCCN(Cc3ccc(F)cc3)S2(=O)=O)cc1`, the Potency result was “inactive”.

Turning to `C=CCOC(=O)C1=C(C)NC(=O)NC1c1ccc(O)cc1` (configuration not stated), the Potency result was “inactive”. The same measure for `CCCCCCCC(=O)N/N=C/c1ccc([N+](=O)[O-])o1`: 0.579 µM (active). For `CCOC(=O)C1=C(C)N=c2s/c(=C/c3cccc([N+](=O)[O-])c3O)c(=O)n2C1c1cc(OC)c(OC)c(OC)c1` (configuration not stated), the Potency is 2.9 µM (active). Consider `COc1ccccc1C1OC2=C(Nc3ccc([N+](=O)[O-])cc3N2)C1=O` (configuration not stated), for which the Potency was 3.65 µM (active).
